Bioassay records as filed in PubChem BioAssay.
An excerpt weighted towards active compounds, which were near 3.3% of everything screened.
UBC9 SUMO inh – inhibitors of in vitro SUMOylation cascade, primary screen, biochemical, HTRF, uHTS | HTRF SUMOylation assay, SAE1/SAE2 + UBC9 | inhibition, % at 35 µM | SUMO-conjugating enzyme UBC9 (Homo sapiens), P63279 | 290,000 tested, 0.36% active | AID 2006, 2009; in the data active = inhibition above about 50%, passing the limit was not always enough
NR3A LBD binder – binders of NR3A ligand-binding domain, primary screen, biophysical, differential scanning fluorimetry, uHTS; Glutamate receptor ionotropic, NMDA 3A (GRIN3A) ligand-binding domain; NR3A LBD differential scanning fluorimetry, Tm shift; 0% = protein alone, 100% = glycine-bound protein; 340,000 tested, 2.5% active; Tm shift relative to glycine control, % at 25 µM;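 active = melting temperature shift of at least 10% of the positive control shift, at one fixed dose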
UBC13 polyUb – UBC13 polyubiquitin chain formation inhibitors, primary screen, biochemical, TR-FRET, uHTS. 330,000 tested, 0.47% active. Ubiquitin-conjugating enzyme E2 N (Homo sapiens), P61088. AID 485273, 2010. inhibition, % at 20 µM; in the data active = inhibition above about 45%, passing the limit was not always enough
Target sequence (P61088 whole entry, looked up): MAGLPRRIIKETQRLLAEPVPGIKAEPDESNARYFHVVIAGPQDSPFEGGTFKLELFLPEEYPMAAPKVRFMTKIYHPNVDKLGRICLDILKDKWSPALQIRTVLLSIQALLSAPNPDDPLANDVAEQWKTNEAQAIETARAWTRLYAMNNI
HGIII-sPLA2 inh – human group III sPLA2 inhibitors, primary screen, biochemical, QFRET, BODIPY PC-A2 liposome substrate | Group 3 secretory phospholipase A2 (Homo sapiens), Q9NZ20 | inhibition, % at 12.2 µM | 370,000 tested, 0.56% active | QFRET BODIPY PC-A2 liposome hydrolysis, fluorescence | AID 743126, 2013;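 active = inhibition above mean plus 3 SD of compounds lying within the high and low control bounds, cut at about 19% in these data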
Target sequence (Q9NZ20 whole entry, looked up): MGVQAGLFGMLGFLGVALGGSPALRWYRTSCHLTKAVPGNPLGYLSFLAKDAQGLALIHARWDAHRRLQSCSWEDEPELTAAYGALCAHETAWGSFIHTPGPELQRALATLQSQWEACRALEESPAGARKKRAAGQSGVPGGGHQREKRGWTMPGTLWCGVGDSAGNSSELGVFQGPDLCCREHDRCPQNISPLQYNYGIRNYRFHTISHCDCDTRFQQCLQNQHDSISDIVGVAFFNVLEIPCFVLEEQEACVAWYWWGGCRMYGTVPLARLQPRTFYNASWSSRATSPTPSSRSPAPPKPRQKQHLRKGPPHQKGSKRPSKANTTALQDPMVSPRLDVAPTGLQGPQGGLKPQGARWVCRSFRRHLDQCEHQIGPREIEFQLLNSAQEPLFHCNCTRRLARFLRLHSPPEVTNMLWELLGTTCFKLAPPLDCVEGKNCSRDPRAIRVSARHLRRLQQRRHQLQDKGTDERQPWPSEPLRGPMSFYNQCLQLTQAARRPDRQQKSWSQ
Of the large screens only hits and unclear results are named; the others gave an inactive call.

COC(=O)c1ccc(Nc2cc(C)nc3ccc(C)cc23)cc1	none
S=C(Nc1ccccc1Br)OCCN1CCCC12CCC(c1ccccc1)CC2 (stereo not given)	none (no result: UBC9 SUMO inh, NR3A LBD binder, UBC13 polyUb)
COC(=O)[C@]12C[C@H](CC(=O)NCc3cccs3)C(=O)N(Cc3ccc(Cl)cc3Cl)C1=C[C@H](C1CCCC1)O[C@@H]2C	none (no result: UBC9 SUMO inh, NR3A LBD binder, UBC13 polyUb)
O=C(Nc1ccc(C(=O)O)cc1)Nc1cccc([N+](=O)[O-])c1	none
Cc1cc(C)nc(N/N=C/c2ccccc2OCc2ccc([N+](=O)[O-])cc2)n1	none
COC(=O)[C@]12C[C@H](CC(=O)N3CCN(C(=O)c4ccco4)CC3)C(=O)N(CCc3ccc(OC)c(OC)c3)C1=C[C@H](C1CCCC1)O[C@@H]2C	none (no result: UBC9 SUMO inh, NR3A LBD binder, UBC13 polyUb)
CCOC(=O)c1csc(NC(=O)C2CCCN(S(=O)(=O)c3ccc(C)cc3)C2)n1 (stereo not given)	none (no result: UBC9 SUMO inh, NR3A LBD binder, UBC13 polyUb)
O=[N+]([O-])c1cc(C=NN2CCN(Cc3ccccc3Cl)CC2)ccc1Cl	none (no result: UBC9 SUMO inh, NR3A LBD binder, UBC13 polyUb)
Cc1cccc(NC(=O)c2oc(=O)c3ccccc3c2-c2ccccc2)c1C	NR3A LBD binder 16
COC(=O)[C@]12C[C@H](CC(=O)NCC3CCCCC3)C(=O)N(CCC3=CCCCC3)C1=C[C@H](C(C)C)O[C@@H]2C1CC1	none (no result: UBC9 SUMO inh, NR3A LBD binder, UBC13 polyUb)
COc1cc(C(=O)NC2CCCCN(Cc3cccc(Cl)c3)C2=O)cc(OC)c1OC (stereo not given)	none (no result: UBC9 SUMO inh, NR3A LBD binder, UBC13 polyUb)
C=CCn1c(COc2ccc(C)cc2)nnc1SCC(=O)c1ccc(-c2ccccc2)cc1	none (no result: UBC9 SUMO inh, NR3A LBD binder, UBC13 polyUb)
N#Cc1cc2c(=O)n3ccccc3nc2n(Cc2ccco2)c1=NC(=O)c1ccco1	UBC9 SUMO inh 52
C=C1C(=O)[C@]23C[C@H]1CC[C@H]2[C@]1(C)CCC[C@@](C)(C(=O)OC)[C@H]1C[C@@H]3O	none (no result: UBC9 SUMO inh, NR3A LBD binder, UBC13 polyUb)
COc1ccc(-c2cccc(NC(=O)c3ccco3)c2)nn1	NR3A LBD binder 43 (no result: UBC9 SUMO inh)
Oc1ccccc1C=NNC(=S)NN=Cc1ccccc1O	NR3A LBD binder 27 (no result: UBC9 SUMO inh, UBC13 polyUb)
COC(=O)[C@]12C[C@H](CC(=O)N3CCC(c4ccccc4)CC3)C(=O)N(CCC3=CCCCC3)C1=C[C@H](C(C)C)O[C@@H]2C1CC1	none (no result: UBC9 SUMO inh, NR3A LBD binder, UBC13 polyUb)
Cc1ccc(S(=O)(=O)CCC(=O)OCC(=O)NCCc2ccccc2)cc1	NR3A LBD binder 15 (no result: UBC9 SUMO inh)
COc1ccc(/C=C/C(=O)NC2=NCCS2)c(OC)c1	none (no result: UBC9 SUMO inh, NR3A LBD binder, UBC13 polyUb)
CC(=O)Nc1ccc(N2S(=O)(=O)c3ccccc3S2(=O)=O)cc1	NR3A LBD binder 11.0
COc1ccc(CN2CCC(CNC(=O)Nc3ccccc3)CC2)cc1	none (no result: UBC9 SUMO inh, NR3A LBD binder, UBC13 polyUb)
CC(C)c1nnc(NC(=O)CCC(=O)NC2CCCc3ccccc32)s1 (stereo not given)	NR3A LBD binder 11
O=C(NNC(=S)NC(=O)c1ccco1)c1ccc(F)cc1	none
N/C(=N\C(=O)OCc1ccccc1)N(CC#CC1=CCCCC1)CC1CC1	none (no result: UBC9 SUMO inh, NR3A LBD binder, UBC13 polyUb)
CCN(C[C@H]1[C@@H](c2ccc(C3=CCCC3)cc2)[C@H](CO)N1C(=O)c1cccnc1)S(=O)(=O)c1ccccc1[N+](=O)[O-]	none (no result: UBC9 SUMO inh, NR3A LBD binder, UBC13 polyUb)
C#CCOCCOCCOCCNc1nc(N2CCOCC2)nc(N2CCN(C(=O)[C@H](CCC(=O)O)n3cc(C(N)CO)nn3)CC2)n1 (stereo not given in full)	none (no result: UBC9 SUMO inh, NR3A LBD binder, UBC13 polyUb)
S=C(Nc1cccc(Br)c1)OC1CCC12CCC(c1ccccc1)CC2 (stereo not given)	none (no result: UBC9 SUMO inh, NR3A LBD binder, UBC13 polyUb)
COc1cccc(/C=N/Nc2c(Cl)cncc2Cl)c1O	NR3A LBD binder 35
CSc1nc2ccc(NS(=O)(=O)c3cccc(Cl)c3Cl)cc2s1	NR3A LBD binder 16
Cc1ccc(NC(=O)c2sc3ncn(CC(=O)N4CCN(c5ccccn5)CC4)c(=O)c3c2C)cc1F	none
O=C(NCCc1c[nH]c2ccccc12)[C@H](Cc1c[nH]c2ccccc12)NC1(C(=O)NC2CCCCC2)CCCCCCC1	none (no result: UBC9 SUMO inh, NR3A LBD binder, UBC13 polyUb)
O=C1/C(=C/c2ccco2)CCc2ccccc21	NR3A LBD binder 14
O=S(=O)(Nc1ccc(N=Nc2ccc(O)c3ccccc23)cc1)c1ccccc1	none
CCOC(=O)c1nn(-c2ccc(Cl)cc2)c2nnc(Cc3ccccc3)c(=O)n12	NR3A LBD binder 10.2
C=CCn1c(N)c(C(=O)Nc2ccc(C)c(C)c2)c2nc3ccccc3nc21	NR3A LBD binder 24.3
Cc1ccc(S(=O)(=O)c2nc(Nc3nccs3)sc2Cl)cc1	NR3A LBD binder 12
O=C(CC(=O)c1ccccc1O)c1ccc(F)cc1	none
CCCCOc1ccc(/C=C/C(=O)NCCc2nc3ccccc3[nH]2)cc1	NR3A LBD binder 12
C=CCn1c(COc2ccccc2)nnc1SCC(=O)Nc1ccc(S(=O)(=O)Nc2cc(C)nc(C)n2)cc1	none (no result: UBC9 SUMO inh, NR3A LBD binder, UBC13 polyUb)
O=C(N/N=C\c1c(O)ccc2ccccc12)c1ccc(O)cc1	NR3A LBD binder 41
Cc1ccc(S(=O)(=O)N(C)CCCC(=O)Nc2ccncc2)cc1	none
CC(C)(Oc1ccc(Br)cc1Cl)C(=O)Nc1ccon1	NR3A LBD binder 13
C=CCn1c(N)c(C(=O)Nc2cccc(C)c2)c2nc3ccccc3nc21	NR3A LBD binder 18.2
O=C(/C=C/Nc1cccc(F)c1)c1ccco1	NR3A LBD binder 27.8
CCN(CC)S(=O)(=O)c1ccc(NS(=O)(=O)c2ccc(C)c(C)c2)cc1	none
O=C(CN(C1CC1)S(=O)(=O)c1ccc(S(=O)(=O)N2CCCCCC2)cc1)Nc1ccccc1	none
CC(C)=CCC/C(C)=C/C[C@]12C[C@H](C(=O)O)N(C(=O)OC(C)(C)C)[C@@H]1N(C(=O)OC(C)(C)C)c1ccccc12	none (no result: UBC9 SUMO inh, NR3A LBD binder, UBC13 polyUb)
NC1=NC(=O)/C(=C/c2ccccc2OS(=O)(=O)c2ccc3ccccc3c2)S1	NR3A LBD binder 17.5 (no result: UBC13 polyUb)
CN(C)c1ccc(/C=C2/C(=O)N(c3ccc([N+](=O)[O-])cc3)N=C2N2CCOCC2)cc1	UBC9 SUMO inh 87 (no result: NR3A LBD binder, UBC13 polyUb, HGIII-sPLA2 inh)
O=C(Nc1ccc(O)cc1)c1cc2ccccc2c(=O)s1	NR3A LBD binder 24
COc1ccc(OCC(=O)NCCNC(=O)c2ccccn2)cc1	none
Nc1nc(-c2ccccc2)nc2sc3c(c12)CCCC3	NR3A LBD binder 14
CC1CCc2nc(NC(=O)Nc3ccc4c(c3)OCO4)sc2C1 (stereo not given)	NR3A LBD binder 31
CN(C)S(=O)(=O)c1ccc(S(=O)(=O)Nc2ccc3c(c2)oc2ccccc23)cc1	NR3A LBD binder 22
CCCCCCCCN1C(=O)[C@@H](CC(=O)NCc2ccc(C)o2)C[C@@]2(C(=O)OC)C1=C[C@H](C(C)C)O[C@@H]2C1CC1	none (no result: UBC9 SUMO inh, NR3A LBD binder, UBC13 polyUb)
CCOC(=O)[C@]12CCCC3=C1N(CCC3)C(=O)[C@@H](CC(=O)NCc1ccc(OC)c(OC)c1)C2	none (no result: UBC9 SUMO inh, NR3A LBD binder, UBC13 polyUb)
CCCNC(=O)COC(=O)c1cc(SC)ccc1Cl	none
CCn1c(=O)n(CC(=O)N2CCN(c3ccc(F)cc3)CC2)c(=O)c2ccccc21	none (no result: UBC9 SUMO inh, NR3A LBD binder, UBC13 polyUb)
O=C(O)c1ccccc1C(=O)Nc1n[nH]c(=S)s1	NR3A LBD binder 14.2
O=C1ON=C(c2ccccc2)/C1=C/c1ccc(-c2ccccc2[N+](=O)[O-])o1	NR3A LBD binder 22.5 (no result: UBC13 polyUb)
O=C(CCc1ccccc1Cl)Nc1ccc(S(=O)(=O)N2CCOCC2)cc1	NR3A LBD binder 19 (no result: UBC9 SUMO inh)
Fc1c(F)c(F)c(N/N=C/c2c[nH]c3ccccc23)c(F)c1F	NR3A LBD binder 76.0
O=c1[nH]c(C2CCN(S(=O)(=O)c3cccc(C(F)(F)F)c3)CC2)nc2c1nnn2Cc1cccc(F)c1	NR3A LBD binder 15.8
O=C(N/N=C/C=C\c1cccc([N+](=O)[O-])c1)c1cccnc1	NR3A LBD binder 12
Cc1ccc(OCC(O)Cn2c3ccccc3c3ccccc32)cc1 (stereo not given)	NR3A LBD binder 12
O=C(NC(CSCc1ccccc1)C(=O)N/N=C/c1ccc(O)cc1O)c1ccc([N+](=O)[O-])cc1 (stereo not given)	NR3A LBD binder 16
